D2 antagonist – HTS Assay for Allosteric Antagonists of the Human D2 Dopamine Receptor: Primary Screen for Antagonists; AID 485344, 2010; D(2) dopamine receptor (Homo sapiens), P14416; inhibition, % at 10 µM; actives 2% (n = 340,000); HEK293 TREx D2 cells, calcium flux, dopamine EC80; in the data active = inhibition above about 30%; inactive = below that, where a call was filed; also: 0% is about no effect
Target sequence (P14416 whole entry, looked up): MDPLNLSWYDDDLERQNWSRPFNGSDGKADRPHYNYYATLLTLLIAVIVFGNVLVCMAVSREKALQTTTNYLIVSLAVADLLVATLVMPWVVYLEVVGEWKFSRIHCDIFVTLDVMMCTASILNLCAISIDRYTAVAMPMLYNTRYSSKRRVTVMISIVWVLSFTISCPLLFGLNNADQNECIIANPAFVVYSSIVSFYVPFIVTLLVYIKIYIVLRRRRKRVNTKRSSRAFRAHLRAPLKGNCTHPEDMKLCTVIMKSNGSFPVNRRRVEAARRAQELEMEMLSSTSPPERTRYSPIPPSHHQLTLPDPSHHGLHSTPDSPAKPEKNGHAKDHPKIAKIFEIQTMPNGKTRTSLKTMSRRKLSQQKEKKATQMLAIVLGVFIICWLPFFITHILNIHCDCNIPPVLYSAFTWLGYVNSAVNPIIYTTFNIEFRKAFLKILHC
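Calcium flux kinetic readout in an inducible HEK293 TREx D2 line plated overnight at 30 C. After 180 s compound exposure, an EC80 dopamine challenge follows with another 180 s kinetic read to detect antagonism.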
D2 PAM-1 – HTS Assay for Positive Allosteric Modulators of the Human D2 Dopamine Receptor: Primary Screen for Potentiators | HEK293 T-REx D2, calcium flux, EC20 dopamine potentiation | D(2) dopamine receptor (Homo sapiens), P14416 | actives 0.34% (n = 340,000) | potentiation, % at 10 µM;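 active = potentiation over 3 SD above the plate norm, cut at about 30% in these data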; also: 0% is about no effect
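Tetracycline-induced Hek293 Trex D2 cells, force-coupled to calcium, loaded with no-wash calcium dye. Compound added with 180 s kinetic read for agonism, then EC20 dopamine and a further 180 s read for potentiation.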
D2 ag-1 – HTS Assay for Allosteric Agonists of the Human D2 Dopamine Receptor: Primary Screen for Agonists; D(2) dopamine receptor (Homo sapiens), P14416; HEK293 T-REx D2 cells, calcium flux agonist mode; activation, % at 2 µM; actives 0.53% (n = 340,000);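 active = activation over 3 SD above normal in the single-dose calcium agonist read, cut at about 30% in these data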; also: 0% is about no effect
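Agonism is scored from calcium flux in a force-coupled, inducible HEK293 cell line expressing D2, read kinetically for 180 s after compound addition against dopamine controls.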
D2 ag-2 – Beta-Arrestin HTS for Positive Allosteric Modulators of the Human D2 Dopamine Receptor: Agonists; D(2) dopamine receptor (Homo sapiens), P14416; activation, % (test concentration not listed); DiscoveRx PathHunter D2 beta-arrestin, luminescence, 90 min; 100% = 57 uM dopamine signal; AID 624465, 2012; actives 0.084% (n = 360,000); in the data active = activation above about 40%; inconclusive = between about 15% and that limit
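DiscoveRx PathHunter D2 beta-arrestin cells (2,100/well) attached overnight, then compound-stimulated 90 min at 37 C in HBSS/10 mM HEPES/0.1% Tween-20 buffer; beta-galactosidase complementation read by luminescence after 1 h at ambient temperature. Dopamine 57 uM final (EC100) as control.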
D2 PAM-2 – Beta-Arrestin HTS for Positive Allosteric Modulators of the Human D2 Dopamine Receptor: Potentiators | D(2) dopamine receptor (Homo sapiens), P14416 | DiscoveRx D2 beta-arrestin cells, luminescence, 90 min; 100% = 57 uM dopamine signal | potentiation, % (concentration not given with the values) | actives 0.23% (n = 360,000) | AID 624464, 2012; in the data active = potentiation above about 50%; inconclusive = mostly about 30% to 49%
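D2 cells co-treated with compound plus 50 nM dopamine (EC20) for 90 min at 37 deg C to detect potentiation. Beta-arrestin recruitment was read as enzyme-fragment luminescence after 1 h at ambient temperature. Full response was set by 57 uM dopamine.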
* = called active by the depositor; ? = inconclusive; nt = no result shown. Rows were chosen to be rich in hits. Some 2.4% of all compounds tested hit in one or more screens of this group.

SMILES	D2 antagonist	D2 PAM-1	D2 ag-1	D2 ag-2	D2 PAM-2
O=C(O)c1ccnc(Cl)c1	31.5*	2.0	-1.5	1.2	-7.8
Cc1ccc2nc(-c3ccc(Cl)c(NC(=O)c4cccc([N+](=O)[O-])c4C)c3)oc2c1	nt	4.3	-0.1	nt	nt
O=S(=O)(Nc1cccc(-c2ccc(N3CCCCC3)nn2)c1)c1ccc(Cl)s1	nt	-0.9	-0.3	nt	nt
Cc1cc(NC(=O)CSc2nnc(-c3cccs3)n2N)no1	38.8*	9.9	-0.5	-1.7	-7.2
COc1ccc(CN2CCc3ccccc3C2)c(OC)c1	24.2	-21.9	-1.7	-1.9	-23.2
COc1ccc(OC)c(CN2CCN(Cc3cccc4ccccc34)CC2)c1	71.0*	-31.0	-0.7	10.5	-11.5
O=C(/C=C/c1ccc2c(c1)OCO2)NCCSCc1ccc(Cl)cc1	4.7	-3.8	0.5	-3.0	12.9
CC1(C)C(=S)N(Cc2ccccc2)c2ccccc21	0.6	-2.9	-1.0	6.4	62.5*
COc1cc(OC)cc(C(=O)Nc2ccc3oc(-c4ccc(Cl)cc4)nc3c2)c1	nt	nt	0.9	nt	nt
CN(Cc1ccccc1)C(=O)c1ccccc1NC(=O)c1ccco1	31.2*	-9.0	0.0	0.9	7.6
Cc1nc(-c2cccc(S(=O)(=O)N3CCOCC3)c2)cs1	34.7*	13.9	0.2	-2.3	-3.5
CN(C)CCCNCCCNC(=O)c1ccccn1	19.0	-4.5	-1.4	-0.9	-3.9
COc1cccc(C(=O)C2CCCN(C/C=C/c3ccccc3OC)C2)c1 (stereo not drawn)	-0.3	-21.9	-0.7	1.4	-2.3
C/C(CCN1CCCCc2nc(C)c(C)cc21)=N\O[C@H](C)c1cn([C@H](CO)Cc2ccccc2)nn1	-2.2	1.9	-0.9	nt	nt
COC(=O)Nc1ccc(C)cc1NC(=O)OC	-9.0	-5.1	0.9	-2.1	12.7
Cc1ccc(C(=S)N2CCN(Cc3ccccc3)CC2)cc1	65.1*	-27.5	-1.6	1.6	-11.1
CC(NC(=O)CCC(=O)Nc1ccccc1O)c1ccccc1 (stereo not drawn)	nt	nt	nt	-2.7	-12.4
O=C(COC(=O)COc1ccccc1)Nc1ccc(Br)cc1F	nt	nt	nt	-3.3	-6.2
Cc1cc(Br)ccc1N=C1C(=O)Nc2ccccc21	58.9*	-0.8	-0.3	-16.2	-7.8
Cc1ccc([N+](=O)[O-])c(OCCN2CCc3ccccc3C2)c1	88.0*	-27.2	17.4	3.3	-3.4
CCCN1CCc2c(sc(NC(=O)c3ccc(S(=O)(=O)N(C)c4ccccc4)cc3)c2C(N)=O)C1	-3.5	-0.5	77.6*	-6.5	-11.5
COC(=O)c1ccc(/C=N\NC(=O)CC(=O)NCCc2ccccc2)cc1	-13.5	-7.7	0.1	-3.0	-3.5
O=C(CN1CCN(c2ccccc2O)CC1)NC(c1ccccc1)c1ccccc1	64.1*	-24.0	-0.9	-3.0	-32.9
O=C(Nc1ccc(Cl)c([N+](=O)[O-])c1)ONC1=NCCCCC1	nt	nt	nt	?	53.8*
O=C(Nc1cccc(C(F)(F)F)c1)c1cc2c(s1)-c1ccccc1OC2	40.3*	-16.0	0.4	-2.2	-13.1
SMILES	D2 antagonist	D2 PAM-1	D2 ag-1	D2 ag-2	D2 PAM-2
COC(=O)c1cc(CN2CCN(c3ccccc3C)CC2)ccc1O	57.9*	-12.7	-1.3	-3.5	-20.9
COCCCNC(=O)c1cnc2c(-c3ccc(F)cc3)c(C)nn2c1C	nt	-22.9	1.1	nt	nt
Cc1onc(-c2c(F)cccc2Cl)c1C(=O)Oc1ccccc1	nt	nt	nt	-1.0	3.4
O=C(COC(=O)c1cccc(NC(=O)c2ccc(Br)cc2)c1)c1ccc(Cl)cc1	nt	13.0	0.5	nt	nt
CC(C)CN(C(=O)CCC1CCCCC1)c1c(N)n(CC(C)C)c(=O)[nH]c1=O	-14.1	0.0	0.0	-2.7	-3.6
O=C(c1ccc(=O)[nH]c1)N1CCN(S(=O)(=O)c2ccccc2)CC1	30.9*	23.2	0.0	-3.8	0.2
CC(C)N(Cc1cc2ccccc2[nH]c1=O)C(=O)c1cccc([N+](=O)[O-])c1	1.2	6.0	0.7	-1.1	0.1
CN(C)CCC=C1c2ccccc2C=Cc2ccccc21	49.1*	-17.3	-0.4	4.9	-27.7
S=c1nc(-c2ccccc2)n(CCCN2CCOCC2)c2c1CCCC2	-2.2	-4.2	0.4	-2.5	-15.7
Cc1[nH]n2c(=O)c3c(nc2c1-c1ccc(F)cc1)CCCC3	35.6*	-21.7	-0.9	-5.8	-16.7
NC(=O)c1ccc(C(=O)c2ccc([N+](=O)[O-])cc2)cc1	-0.9	-9.1	-0.3	5.2	61.6*
Cc1cc(/C=C2/C(=O)N(C)C(=S)N2C)ccc1N1CCCC1	26.0	-1.1	31.9*	0.6	2.7
Cc1ccc(N2C(=O)c3ccc(C(=O)N4CCOCC4)cc3C2=O)cc1C	nt	nt	nt	-2.3	-8.3
C=CCn1c(SCC(=O)Nc2ccc(C(=O)OCC)cc2)nnc1-c1sc(N)nc1C	31.4*	0.2	1.0	-9.2	22.8
CC(=O)N(Cc1ccco1)C1(C(=O)NC2CCCCC2)CCCCC1	nt	nt	nt	-2.8	-5.6
CC(NNC(=S)N1CCCCCC1)c1ccc2ccccc2n1 (stereo not drawn)	nt	nt	nt	-19.1	-27.6
COc1ccc(-n2ccnc(NCc3cccs3)c2=O)cc1	nt	3.2	0.0	nt	nt
CCOc1ccc2oc(C(=O)NC3CCN(Cc4ccccc4)CC3)c(C)c2c1	-12.3	-17.3	-0.4	-4.9	-14.4
Cc1ccccc1NS(=O)(=O)c1cc2c(cc1C)NC(=O)CO2	10.7	13.7	6.3	-2.3	-0.1
Cc1ccc(C)c(OCCCNCc2ccccc2)c1	3.9	-12.5	2.1	-3.3	-63.6
CCCCCCN1CCN(C2CN(Cc3ccc([N+](=O)[O-])cc3)S(=O)(=O)C2)CC1 (stereo not drawn)	nt	nt	nt	2.4	nt
CCCn1c(Nc2ccccc2C)nc2ccccc21	42.5*	-12.7	-0.2	-0.4	-32.7
COCCn1c(SCC(=O)c2ccc(F)cc2)nnc1C(C)C	13.5	11.1	-1.2	-3.2	-17.5
O=C(CCCCCn1c(=O)[nH]c2ccsc2c1=O)N1CCN(C2CCCCC2)CC1	52.8*	-4.7	10.3	-2.0	-1.2

Screening data as filed in PubChem BioAssay.
